Experimental data reported in PubChem BioAssay AID1159580 (chemical genetic matrix, 2015).
Screen size: about 5,500 compounds; about 2,000 (36%) were called active. Roughly 18% stayed inconclusive and do not appear here. Rule as the data show it: active = normalized growth mostly below about 0.91 (no sharp cut-off); inconclusive = no clear call, values can overlap the other calls; inactive = mostly above about 0.92. The list shows a part of the results.

Assay: chemical genetic growth profiling, strain panel (AID 1159580);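 also: tested at 20 µM; growth read once vehicle control cultures reached saturation at 30 °C; 1 = growth at the plate median or of vehicle wells; lower values mean less growth of the strain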
Settings: S. cerevisiae deletion strains, growth OD

Measured: normalized growth

Cc1ccc(OCc2nnc(SCC(=O)Nc3cccc4c3OCO4)n2-c2ccccc2)c2c1CCC2
inactive: locus YAL013W, strain DEP1, active compounds read low 1.01 | locus YBR229C, strain ROT2, active compounds read low 1.01 | locus YCL061C, strain MRC1, active compounds read low 1 | locus YDL101C, strain DUN1, active compounds read low 0.992 | locus YDR150W, strain NUM1, active compounds read low 0.982 | locus YEL061C, strain CIN8, active compounds read low 0.99 | locus YGR078C, strain PAC10, active compounds read low 1 | locus YGR229C, strain SMI1, active compounds read low 0.993 | locus YHR030C, strain SLT2, active compounds read low 1 | locus YHR087W, strain rtc3, active compounds read low 0.992 | locus YJR043C, strain POL32, active compounds read low 1 | locus YJR075W, strain HOC1, active compounds read low 1.01 | locus YKL190W, strain CNB1, active compounds read low 0.973 | locus YLR039C, strain RIC1, active compounds read low 0.991 | locus YLR058C, strain SHM2 (second series), active compounds read low 1.01 | locus YLR085C, strain ARP6, active compounds read low 0.995 | locus YLR262C, strain YPT6, active compounds read low 0.985 | locus YML094W, strain GIM5, active compounds read low 0.98 | locus YMR219W, strain ESC1, active compounds read low 0.999 | locus YMR263W, strain SAP30, active compounds read low 1.01 | locus YNL128W, strain TEP1, active compounds read low 0.984 | locus YNL153C, strain GIM3, active compounds read low 1 | locus YNL298W, strain CLA4 (second series), active compounds read low 0.988 | locus YNL322C, strain KRE1, active compounds read low 0.992 | locus YNR030W, strain Alg12, active compounds read low 0.995 | locus YPL055C, strain LGE1, active compounds read low 0.991 | locus YPL241C, strain CIN2, active compounds read low 0.999 | locus YPR135W, strain CTF4, active compounds read low 1.02
